Shown are actives, neighbours in structure and some others; about 9.4% of the full set was active somewhere.
ELG1 repair inh = blocks ELG1-dependent DNA repair in HEK293T cells. Potency, µM (highest dose often 46.1 µM), for inactives: at the top dose activity change, negative = inhibition, actives largely listed as inhibitors. hit rate 2.3% among 330,000. HEK293T ELG1-luciferase reporter, luminescence, 16 h; DNA damage induced by 5-fluorouridine; also: % is scaled to controls: 0 for no effect and ±100 for the full control effect; nearly all actives have a fitted effect of over 55% in size
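Reporter activity after DNA damage by 5-fluorouridine is monitored. Compound-treated cells incubate 16 hr at 37 °C, then ONE-Glo is added for 30 min before luminescence reading.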
ELG1 genotoxic = genotoxicity induction in ELG1-luciferase HEK293T cells; hit rate 1.3% among 330,000; Potency, µM (top dose mostly 46 µM), for inactives: top-dose activity change, positive = activation, most hits filed as activators; HEK293T ELG1-luciferase reporter, luminescence, 16 h; also: % of control where 0% means no effect; nearly all actives have a fitted effect of over 60% in size
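Genotoxicity was scored as increased ELG1-luciferase reporter signal, measured by ONE-Glo luminescence (30 min, room temperature). Compound or vehicle exposure of the HEK293T reporter cells lasted 16 hr at 37°C.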
NPC1 promoter act = activators of NPC1 promoter | Huh7 NPC1 promoter luciferase reporter, 24 h | Potency, µM (titrated, usually from 9.22 µM), inactives show at the top dose activation, hits mostly activators | hit rate 2.4% among 320,000 | AID 485313; also: % of control where 0% means no effect; nearly all actives have a fitted effect of over 60% in size
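Luminescence from an NPC1 promoter-driven luciferase reporter in stably transfected Huh7 cells was measured after 24 h compound treatment at 37 °C, followed by 10 min ambient incubation with luciferase detection reagent.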
SMN2 splice up = increases expression of the SMN2 splice variant. HEK293 SMN2-luciferase splicing reporter, luminescence, 30-36 h. Potency, µM (doses to about 46.1 µM), for inactives: top-dose activity change, positive = activation, actives largely listed as activators. hit rate 2.8% among 210,000; also: % of control where 0% means no effect; nearly all actives have a fitted effect of over 55% in size
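HEK293 cells carry an SMN2 minigene-luciferase reporter in which exon 7 inclusion puts luciferase in frame. Cells were seeded at 2000 cells/well, attached for 10-12 hours, then exposed to compounds for 30-36 hours at 37C before ONE-Glo luminescence.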
Rab9 promoter act = activates the Rab9 promoter | hit rate 2.8% among 320,000 | Huh7 Rab9 promoter-luciferase reporter, luminescence, 24 h | Potency, µM (top dose mostly 9.22 µM), without a hit: top-dose activation, negative = inhibition, actives largely listed as activators | AID 485297; also: % of control where 0% means no effect; nearly all actives have a fitted effect of over 60% in size
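Huh7 reporter line, Rab9 promoter upstream of luciferase. Compound exposure 24 h at 37 °C in reduced-serum medium with 10% FBS. Read-out: luminescence.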
FLuc counter = inhibits or activates purified firefly luciferase, miR-21 counter-screen; purified FLuc, Km substrates, luminescence inhibition; Potency, µM (doses to about 57.5 µM), for inactives: at the highest dose activity change, negative = inhibition, actives largely listed as inhibitors; P08659; hit rate 6.9% among 360,000;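 also: plate controls were vehicle for no effect and reference inhibitor for full effect; nearly all actives have a fitted effect of over 55% in size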
Target sequence (P08659 whole entry, looked up): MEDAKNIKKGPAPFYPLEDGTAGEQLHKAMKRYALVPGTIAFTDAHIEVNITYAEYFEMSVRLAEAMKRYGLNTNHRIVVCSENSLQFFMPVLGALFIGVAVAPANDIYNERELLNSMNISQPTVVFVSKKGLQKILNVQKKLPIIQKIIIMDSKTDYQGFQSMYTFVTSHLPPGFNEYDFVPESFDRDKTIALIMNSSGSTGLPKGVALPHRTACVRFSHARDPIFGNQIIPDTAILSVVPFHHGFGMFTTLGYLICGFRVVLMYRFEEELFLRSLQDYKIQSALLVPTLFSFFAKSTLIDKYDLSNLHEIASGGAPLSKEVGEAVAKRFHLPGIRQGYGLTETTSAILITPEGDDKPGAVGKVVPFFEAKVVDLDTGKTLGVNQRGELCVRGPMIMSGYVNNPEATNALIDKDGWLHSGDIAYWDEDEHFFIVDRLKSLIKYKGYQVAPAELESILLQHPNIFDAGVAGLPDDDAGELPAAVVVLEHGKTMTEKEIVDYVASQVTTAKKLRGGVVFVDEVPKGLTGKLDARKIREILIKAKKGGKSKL
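Purified P. pyralis luciferase, 10 nM final, with Km-level 10 uM D-luciferin and 10 uM ATP in 50 mM Tris acetate pH 7.5, 10 mM Mg acetate, 0.01% Tween-20, 0.05% BSA; 6-point qHTS titration about 60 µM downward; luminescence read.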
* hit, by the source's call; ? = inconclusive; . = no result given; [ ] = another dose, or the depositor's remark. Calls follow the shape of the dose curve; as a rule, active = well fitted curve in the direction sought with a large enough effect; inconclusive = small, poorly fitted or top-dose-only effect, or another doubt; inactive = no such curve, though single readings can be large; an effect the other way counts as inactive or inconclusive. Potency is read from the fitted curve at half-maximal effect.

SMILES | ELG1 repair inh | ELG1 genotoxic | NPC1 promoter act | SMN2 splice up | Rab9 promoter act | FLuc counter
CCN1C(=O)C(=O)N(CC(=O)c2cc(C)n(C3CC3)c2C)C1=O | ? | 13.2% | ? | . | ? | ?
O=C(Nc1ccc(Br)cn1)c1ccc(Cl)s1 | ? | 3.26µM* | 0.891µM* | . | 1µM* | 4.26µM*
COc1cccc(CNC(=O)CN2C(=O)CCn3nc(-c4cn(C)c5ccccc45)cc32)c1OC | . | . | . | . | . | 1.7%
Cc1nc(NC(=O)c2ccccc2)sc1-c1csc(Nc2ccc(C(=O)O)cc2)n1 | ? | -7.1% | 23.4% | . | ? | 0.477µM*
O=C1C(NS(=O)(=O)c2ccccc2)=C(N2CCN(c3ccc(F)cc3)CC2)C(=O)c2ccccc21 | 23.1µM* | -11.8% | -3.3% | . | -4.3% | -5.8%
O=C(Nc1ccc(Cl)cc1)C1CCN(c2nc3ccccc3n3cccc23)CC1 | . | . | . | . | . | -9.1%
O=C(NC(=S)NNC(=O)c1cc2ccccc2cc1O)c1ccco1 | 0.9% | 3.4% | 13.4% | -4.0% | 0.2% | 16.9µM*
CC(C)(C)n1nnnc1CN1CCN(C(c2ccccc2)c2ccccc2)CC1 | 18.4µM* | -26.9% | -12.4% | . | -6.2% | 5.0%
Cc1ccc(CCNC(=O)CCN2N=C(c3ccc(C)cc3)CCC2=O)cc1 | . | . | . | . | . | -6.5%
Cc1ccnc(NC(=O)c2ccc(Cl)c(S(=O)(=O)N3CCCC3)c2)c1 | 21.4% | ? | ? | . | ? | 19µM*
COC(=O)[C@@]1(Cc2ccc(F)cc2)[C@H]2c3cc(C(=O)N4CCCC4)n(Cc4c(CO)[nH]cc(C)c4=O)c3C[C@H]2CN1C(=O)c1ccccc1 | . | . | . | -5.1% | . | .
CCc1nc(Nc2ccc(N3CCN(C(C)=O)CC3)cc2)c2oc3ccccc3c2n1 | 9.2µM* | -31.2% | 5.0% | . | -2.5% | ?
Cc1cc(C)n(-c2nc(-c3ccc(Cl)cc3)cs2)n1 | ? | ? | ? | 13.1% | 3.55µM* | 5.36µM*
O=C(O)c1ccccc1-c1noc(-c2ccccc2F)n1 | . | . | 3.55µM* | . | 2µM* | 9.53µM*
CCOC(=O)c1cnc(Nc2nc3ccccc3o2)nc1C | ? | . | ? | -32.9% | ? | 0.379µM*
c1ccc(C2=Nn3c(nnc3-c3cccnc3)SC2)cc1 | ? | -0.8% | 0.8% | -0.6% | -2.7% | 3.7%
O=C(NC(O)C(=O)c1ccccc1)c1cccs1 (centres undefined) | 17.5% | -2.3% | -1.4% | -0.2% | -6.4% | ?
Cc1ccc(NC(=O)c2cc(-c3cccs3)on2)cc1C | ? | ? | -0.4% | 18.5% | 0.4% | ?
O=C(Nc1ccc(-c2nnn(CC(=O)N3CCN(C(=O)c4ccco4)CC3)n2)cc1)c1ccccc1F | ? | -5.7% | 15.7% | -5.0% | 23.6% | 10.7µM*
N/C(=N\OC(=O)c1ccccc1)c1ccncc1 | ? | ? | ? | 25.2% | 2.82µM* | 19µM*
COc1cccc(COC(=O)c2ccc(-c3nnn(Cc4cccc(OC)c4)n3)cc2)c1 | . | . | . | 8.3% | . | 1.6%
CCOC(=O)C1(Cc2cccc(F)c2)CCN(Cc2ccc(COC)o2)CC1 | 23.1µM* | -7.2% | -1.0% | . | 1.5% | -2.5%
O=C1N=C(N2CCN(c3ccccc3)CC2)S/C1=C/c1cccs1 | ? | -4.7% | 7.4% | 4.1% | 2.7% | ?
O=C(c1cnn2c1NC(c1ccco1)CC2C(F)(F)F)N1CCN(c2cccc(Cl)c2)CC1 (centres undefined) | 10.3µM* | -15.9% | -7.2% | -54.2% | -8.5% | 5.8%
CCOC(=O)c1c(C)[nH]c(C(=O)COC(=O)C23CC4CC(CC(Cl)(C4)C2)C3)c1C | 11.6µM* | -1.6% | -4.0% | 22.0% | -4.5% | 0.9%
SMILES | ELG1 repair inh | ELG1 genotoxic | NPC1 promoter act | SMN2 splice up | Rab9 promoter act | FLuc counter
CCN(C(=O)Cn1c(=O)n(CCCS(=O)(=O)C2CCCCC2)c(=O)c2ccccc21)c1cccc(C)c1 | . | . | . | -18.3% | . | -1.2%
COc1cccc(Nc2nc(-c3sc(NC(=O)CC(C)C)nc3C)cs2)c1 | ? | -9.5% | -7.4% | -23.0% | -7.0% | ?
Cc1[nH]c2ccccc2c1N=Nc1cccc(C(=O)O)c1 | ? | 18.7% | 3.16µM* | 12.6µM* | 2.24µM* | 10.7µM*
COc1ccc(NC(=O)N2CCCC(C(=O)NCCc3ccccc3)C2)cc1 (centres undefined) | ? | 12.7% | 20.0% | . | ? | -3.4%
CCN(CC)c1ccc(/C=N/NC(=O)c2ccc(O)cc2)cc1 | . | . | . | 2.9% | . | .
COc1ccc(CNC(=O)CCc2c(C)nn(-c3ccc(N4CCCCC4)nn3)c2C)c(OC)c1 | . | . | . | . | . | -12.1%
O=C(N/N=C/c1ccc([N+](=O)[O-])cc1)c1ccc(NS(=O)(=O)c2cccs2)cc1 | -10.9% | 1.3% | -0.4% | . | 6.1% | 21.3µM*
Cc1cccc(C(=O)N2CCc3cc(CNC(=O)c4cc5ccccc5[nH]4)ccc32)c1 | . | . | . | . | . | -19.8%
COC(=O)c1ccc(OCCOc2ccccc2)cc1 | ? | ? | 15.1% | -4.5% | ? | 15.1µM*
Cc1cc(C)c(C)c(OCC(=O)O/N=C(\N)c2ccncc2)c1 | -1.8% | -5.3% | 0.4% | . | -1.5% | 0.1%
CCCc1cc(=O)oc2c3c(ccc12)OCN(Cc1ccccc1OC)C3 | . | . | . | . | . | -2.5%
Cc1cccn2cc(-c3c[nH]c4ccccc34)nc12 | ? | ? | ? | 12.6µM* | ? | 19µM*
CCC(C)(C)NC(=O)c1ccc2c(c1)S(=O)(=O)c1ccccc1C2=O | . | . | . | 6.4% | . | -6.1%
CC(=O)Nc1ccc(NC(=O)/C=C/c2ccccc2)cc1 | ? | -6.1% | 4.1% | 6.5% | 6.1% | ?
COC(=O)C(Cc1ccc(O)cc1)N1Cc2ccccc2C1=O (centres undefined) | ? | ? | 3.98µM* | . | 1.78µM* | 15.1µM*
O=C(/C=C/c1ccccc1Cl)OCC(=O)N1CCCC1 | ? | 1.1% | . | . | . | .
O=C(CCC(=O)OCC(=O)c1ccc(Cl)cc1)NC1CCCCC1 | 4.3% | -0.6% | -0.6% | -2.0% | 2.4% | -15.7%
CC(=O)N1CCC2(CCCN(c3ccc(-c4ccccc4)cc3)C2)CC1 | . | . | . | -37.7% | . | .
Cc1ccccc1-c1nnn(CC(=O)N2CCN(C(=O)c3ccco3)CC2)n1 | 20.0% | -6.6% | -0.8% | . | -1.1% | -0.3%
O=C(COC(=O)c1c(F)cccc1Cl)NC1CCCCC1 | ? | ? | ? | . | ? | 15.1µM*
O=S(=O)(Cc1ccccc1)c1nnnn1-c1ccccc1 | . | . | . | -2.2% | . | .
O=C(N/N=C/c1ccccn1)c1cc([N+](=O)[O-])cc([N+](=O)[O-])c1 | 7.0% | 6.3% | -2.6% | -3.7% | -1.7% | -7.8%
O=C(COc1ccc(Cl)cc1)c1ccc(O)cc1O | ? | ? | 29.7% | . | ? | 8.49µM*
O=C(Nc1ccccc1C(=O)O)c1ccc(NC(=O)C2CC2)cc1 | 25.1% | -10.7% | 0.7% | . | 0.0% | -0.2%
Cc1ccc(/C=C2/NC(=O)N(Cc3ccccc3)C2=O)o1 | -3.0% | -0.7% | -0.3% | 10.2% | 2.1% | -17.1%
COc1cc(Br)c(/C=C/c2ccc3cccc(O)c3n2)cc1OC | ? | ? | 16.7% | . | -2.5%[1.84 µM] | ?

Source: PubChem BioAssay
